# Measurements published in PubChem BioAssay (NCI).
# About 79,000 compounds went through this panel and 15% of them were active in at least one assay; those are over-represented in the sample as a whole. Values without a mark were called inactive. The source made the active and inactive calls. Cut-off read from the data, not from the text of the source: active = growth inhibition above about 70%; inactive = the rest.
# Key:
# [1] = NCI Yeast Anticancer Drug Screen. Data for the rad50 strain (AID 155);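 note: 0% = growth of vehicle-only cultures of the same strain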; conditions: S. cerevisiae rad50 strain growth inhibition; at 50.0 µM; active compounds read high
# Procedure, shortened: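 A DNA repair-deficient yeast mutant serves as the test organism; compound-induced growth inhibition is calculated against vehicle-treated cells.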
# [2] = NCI Yeast Anticancer Drug Screen. Data for the mec2-1 strain (AID 157); conditions: S. cerevisiae mec2-1 strain, at 50.0 µM, active compounds read high
# Procedure, shortened: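 Compounds were applied to mec2-1 yeast cells. Their growth was then compared with that of vehicle-treated cultures to give growth inhibition.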
# [3] = NCI Yeast Anticancer Drug Screen. Data for the sgs1 mgt1 strain (AID 161);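 note: 0% = growth of cultures given vehicle only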; conditions: S. cerevisiae sgs1 mgt1 strain, at 50.0 µM, active compounds read high
# Procedure, shortened: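 Percent growth inhibition was derived by comparing compound-exposed mutant yeast with vehicle-exposed cultures. The strain carries alterations in DNA damage repair.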
# [4] = NCI Yeast Anticancer Drug Screen. Data for the cln2 rad14 strain (AID 165);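 note: 0% = growth equal to vehicle treated cultures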; conditions: S. cerevisiae cln2 rad14 strain, at 50.0 µM, active compounds read high
# Procedure, shortened: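 Strain: cln2 rad14 yeast, altered in cell cycle control and DNA damage repair. Read-out: growth inhibition vs vehicle.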
# [5] = NCI Yeast Anticancer Drug Screen. Data for the bub3 strain (AID 167); conditions: S. cerevisiae bub3 mutant strain, at 50.0 µM, active compounds read high
# Procedure, shortened: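 Inhibition values come from growth of compound-treated mutant yeast normalised to vehicle-treated controls.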
# [6] = NCI Yeast Anticancer Drug Screen. Data for the mlh1 rad18 strain (AID 175); conditions: S. cerevisiae mlh1 rad18 strain growth inhibition; at 50.0 µM; active compounds read high
# Procedure, shortened: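 A repair-deficient yeast strain is exposed to test compound, and growth is scored relative to vehicle-treated controls.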
SMILES,growth inhibition [1],growth inhibition [2],growth inhibition [3],growth inhibition [4],growth inhibition [5],growth inhibition [6]
Cn1nc(C(F)(F)C(F)(F)C(F)(F)F)nc1C(F)(F)C(F)(F)C(F)(F)F,12.6%,3.6%,4.45%,-3.75%,-2.15%,10.6%
CCOC(=O)NC(C)=O,-10.4%,-27.9%,14.1%,-16.3%,-19.3%,-20.8%
CC(C)OCCCN(Cn1c(=S)sc2ccccc21)Cn1c(=S)sc2ccccc21,66.8%,54.6%,85.9% (active),42.8%,39.2%,55.6%
COc1cc(NCC2COc3c(ccc(OC)c3OC)C2=O)c([N+](=O)[O-])cc1OC (stereo not given),9.35%,20.2%,8.15%,15.4%,-5.3%,21.4%
Cc1cc(Cl)ccc1N1C(=O)C(=O)C(c2nc3ccccc3s2)/C(=N\NC(=O)c2ccccc2O)C1=O (stereo not given),-37.9%,0.45%,-9.8%,10.8%,-15.2%,-14.9%
Cc1ccc(NC(=O)OC/C=C/c2ccccc2)cc1NC(=O)OC/C=C/c1ccccc1,17.9%,3.05%,9.05%,6.35%,-8.35%,24.1%
COc1ccc(C2CC2c2ccc(C#N)cc2)cc1 (stereo not given),7.05%,-6.4%,-1%,-40.6%,6.25%,-22.8%
Cc1cc(O)cc(C)c1Cl,17.2%,-25.9%,5.95%,-21.2%,12.9%,11.2%
COc1cc(-c2ccc(Nc3ccccc3C(=O)O)c(OC)c2)ccc1Nc1ccccc1C(=O)O,-4.45%,0.2%,1.05%,8.15%,3.8%,-11.9%
Cc1ccccc1N=C(N)Nc1ccccc1C,-25.5%,-29.9%,-44.3%,5.7%,-38.7%,-52.4%
CC(C)=C(Cl)c1c(C)cc(C)c(CC(N)=O)c1C,-14.1%,-3.75%,-8.15%,-27.2%,-9.95%,10.1%
CC(=O)Nc1ccccc1C=O,-4.15%,-7.95%,3.75%,-15.3%,-14.9%,-5.55%
OCC1OC(c2scc3c(=S)nc[nH]c23)C(O)C1O (stereo not given),-5.9%,-13.7%,-9.45%,19.6%,12.6%,-11.2%
COC(=O)C1(CC(=O)C(c2ccccc2)c2ccccc2)NC(=S)NC(=O)C1C#N (stereo not given),5.6%,4.65%,-12.8%,-2.7%,0.55%,-8.9%
Cc1cc2c(C(C)C)c(O)c(O)c(C=Nc3ccc4ccccc4c3)c2c(O)c1-c1c(C)cc2c(C(C)C)c(O)c(O)c(C=Nc3ccc4ccccc4c3)c2c1O,7.3%,-5.2%,-6.15%,-42.1%,-4.6%,1.2%
CCOC1=C/C(=N\NC(N)=O)CCC1,9.35%,7.2%,-1.1%,27.8%,3.95%,0.1%
Cc1ccc(SCCSc2ccc(C)cc2)cc1,17.7%,5.8%,3%,-5.7%,29.5%,39.5%
O=C1C(OC(=O)c2ccccc2)=C(OC(=O)c2ccccc2)C(=O)C(OC(=O)c2ccccc2)=C1OC(=O)c1ccccc1,-7.15%,-1.25%,13.8%,-22.8%,2.85%,2.75%
c1ccc2cc(B(c3cccc4ccccc34)c3cccc4ccccc34)ccc2c1,14%,-8.75%,-8.4%,-25.6%,-2.25%,-23.9%
O=S1(=O)C(Cl)c2ccccc2-c2ccccc2C1Cl (stereo not given),-1.35%,-6.65%,-10.4%,8.3%,5%,-9.65%
